RecA intein inh – Mtb RecA intein splicing inhibitors, primary screen, biochemical, fluorescence, HTS; Protein RecA (Mycobacterium tuberculosis (strain ATCC 25618 / H37Rv)), P9WHJ3; 0.75% of 290,000 active; cell-free RecA intein splicing; inhibition, % (concentration not given with the values); in the data active means inhibition above about 30%;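 further: 0% = vehicle wells and 100% = reference inhibitor control wells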
CCHFV vOTU inh – CCHFV vOTU protease inhibitors, primary screen, biochemical, Pep-AMC substrate, fluorescence | inhibition, % at 11.5 µM | 0.55% of 370,000 active | AID 651958, 2012; further: 0% = vehicle wells with enzyme and 100% = no enzyme wells
Mtb bLac sens – beta-lactam sensitization of Mtb H37Rv, H37Rv; M. tuberculosis H37Rv growth with meropenem, percent inhibition; inhibition, % at 25 µM; 0.27% of 330,000 active; AID 434955, 2010; call rule not given here;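 further: growth measured after seven days incubation then overnight dye step; 0% = bacteria only wells and 100% = bacteria with antibiotic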
FBA Mtb inh – Mtb FBA enzyme inhibitors, primary screen, biochemical, fluorescence, strain H37Rv | 2.3% of 360,000 active | purified M. tuberculosis FBA, fluorescence read-out | inhibition, % at 1 µM; in the data active means inhibition above about 27%;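 further: 0% = vehicle and 100% = reference inhibitor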
Target sequence (P9WQA3 whole entry, looked up): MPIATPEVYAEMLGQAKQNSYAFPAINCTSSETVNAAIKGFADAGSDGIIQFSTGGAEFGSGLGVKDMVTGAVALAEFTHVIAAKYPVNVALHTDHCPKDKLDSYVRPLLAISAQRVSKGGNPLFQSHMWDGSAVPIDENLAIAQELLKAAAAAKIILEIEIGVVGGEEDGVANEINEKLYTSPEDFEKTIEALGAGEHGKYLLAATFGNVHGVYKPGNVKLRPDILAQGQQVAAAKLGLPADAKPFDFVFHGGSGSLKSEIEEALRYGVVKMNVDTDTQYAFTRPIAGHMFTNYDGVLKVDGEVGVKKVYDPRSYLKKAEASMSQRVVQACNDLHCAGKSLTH
GDH-TPI counter – GDH-TPI coupling enzyme inhibitors, primary screen, artefact control for M. tuberculosis FBA inhibitor project, biochemical, absorbance, full deck; GDH-TPI coupled enzyme counterscreen, NADH absorbance; inhibition, % at 4.8 µM; 1.2% of 360,000 active; AID 588335, 2011;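 further: 0% = DMSO wells and 100% = wells lacking the enzyme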
* marks the source's active call; other numbers are inactive results; · = no result given; + = active, no number. The list is not random: actives were taken first. Their share in the collection is about 4.2%. Unless noted, no stated cut-off is given here; in the data, active means inhibition above about 30%; inactive means the rest.

SMILES | RecA intein inh | CCHFV vOTU inh | Mtb bLac sens | FBA Mtb inh | GDH-TPI counter
O=C1CC(c2ccc(O)c(O)c2)Oc2cc(O)cc(O)c21 (configuration not stated) | · | -1 | -6 | 6 | 31*
COC(=O)c1c(C)oc2ccc(N(C(=O)c3ccncc3)S(=O)(=O)c3ccc(C)cc3C)cc12 | 56* | -2 | 11 | 1 | -1
CCCc1cc(NCCN(C)C)n2c(nc3ccccc32)c1C#N | -291 | -134 | -3 | 162* | 12
CN(Cc1ccccc1)C1=CC(=[N+]2CCCC2)CC(C)(C)C1 | -1 | 21 | -4 | -2 | 52*
COC(=O)/C(=N/Nc1ccccc1)N1CCCc2ccccc21 | 4 | -8 | -5 | -2 | 34*
COCCNC(=O)c1cc2cc3ccc(OC)cc3nc2o1 | 1 | -358 | -2 | + | 22
O=C(O)COc1ccc2nsnc2c1Cl | -21 | -17 | 0 | 42* | 6
COC(=O)[C@]12C[C@H](CC(=O)NCc3ccc(OC)c(OC)c3)C(=O)N(Cc3ccc4c(c3)OCO4)C1=C[C@H](C(C)(C)C)O[C@@H]2C | · | 18 | · | · | ·
Fc1ccc(-c2n[nH]c(=S)n2N=Cc2cccc(OCc3ccccc3)c2)cc1 | · | 15 | · | · | ·
Cc1nc2scc(C)n2c(=O)c1S(=O)(=O)N1CCN(c2ccccc2)CC1 | -1 | 15 | 2 | 0 | 21
CCCCOc1ccc(/C=N/NC(=S)Nc2cc(C)ccc2C)cc1 | 2 | 2 | 5 | 2 | 40*
COC(=O)c1ccc(Cn2ccc3ccc(-c4ccc5ccn(Cc6ccccc6)c5c4)cc32)cc1 | · | -1 | · | · | ·
CCOC(=O)C1=NOC(C(=O)NCCO)(C(=O)C2CC2)C1 (configuration not stated) | · | 5 | · | · | ·
CC(=NNC(=O)CSc1nnc(-c2ccccc2)n1-c1ccccc1)c1ccc2ccccc2c1 | · | 1 | · | · | ·
Cc1csc(N/N=C/c2ccc(O)c([N+](=O)[O-])c2)n1 | 2 | 9 | -1 | -5 | 39*
COc1ccc(C(=O)Nc2cnc3ccccn3c2=O)cc1 | -1 | 4 | -10 | -1 | 49*
Cc1c(C(=O)N2CCC3(CC2)OCCO3)sc2ncnc(N(C)c3ccccc3)c12 | 2 | 11 | 17 | 1 | 20
Cc1cc(C(=O)N/N=C/c2cccc(OC(=O)c3ccco3)c2)n[nH]1 | 44* | -6 | -5 | 0 | 8
COc1ccc(N2C(=O)CS/C2=N\C(=S)Nc2ccccc2)cc1 | -1 | 5 | -5 | 0 | 37*
CC1CC(=O)NN=C1c1ccc(N(C)C)c([N+](=O)[O-])c1 (configuration not stated) | -2 | 10 | -10 | -5 | 37*
O=C1NC(=S)SC1=Cc1ccccc1Cl | · | 11 | · | 2 | 42*
CCOC(=O)C1=C(c2ccccc2)O/C(=C(/C#N)C(F)(F)F)S1 | 42* | · | 68 | · | ·
COc1ccc(S(=O)(=O)Oc2cccc(/C=N/N=C3/NC(=O)C(CC(=O)O)S3)c2)cc1 (configuration not stated) | -1 | 4 | -2 | 0 | 11
CN(Cc1ccco1)S(=O)(=O)c1nnc(NC(=O)c2ccc(F)cc2)s1 | -3 | 13 | 20 | 9 | 38*
CCOc1ccc(NC(=O)Cn2cc(C(=O)C3CC3)c3ccccc32)cc1 | 0 | 4 | 3 | -1 | -2
SMILES | RecA intein inh | CCHFV vOTU inh | Mtb bLac sens | FBA Mtb inh | GDH-TPI counter
Cn1c(=O)c2[nH]c(C=Cc3ccc4c(c3)OCO4)nc2n(C)c1=O | · | 2 | · | 6 | 31*
CC(=O)N1CCN(C(=O)CSc2nc3cccnc3n2C)CC1 | · | 1 | · | · | ·
Cc1cc(Nc2nc3ccccc3[nH]c2=O)n(-c2ccccc2)n1 | · | 4 | -3 | 4 | 43*
CC1Cc2cc(/C(O)=C3/C(=O)C(=O)N(CCCn4ccnc4)C3c3ccc(F)cc3)ccc2O1 (configuration not stated) | -3 | 10 | -3 | 2 | 32*
Cc1cc2nccc(-c3ccc(F)cc3)n2n1 | -1 | 5 | -2 | 3 | -3
C=C1CCC2C(C)(C)CCC[C@]2(C)[C@H]1CC1=C(O)C(=O)C(CO)=CC1=O (some centres not stated) | · | 17 | · | · | ·
CCOC(=O)N1CCC2(CC1)C(C#N)=C(N)Oc1n[nH]c(CSc3ccc(C)cc3)c12 | 51* | 17 | -2 | -9 | 2
C/C(Cl)=C/Cn1c(SCC(C)C)nc2c1c(=O)[nH]c(=O)n2C | 2 | 1 | -4 | 1 | -4
COC(=O)C[C@H]1CC[C@@H]2[C@H](COc3ccc(NC(=O)c4ccccc4OC)cc3C(=O)N2C)O1 | · | 1 | · | · | ·
Fc1ccc(CN2CCN(c3ncc(Cc4ccccc4)cn3)CC2)c(Cl)c1 | · | -8 | · | · | ·
COc1ccccc1-c1noc(CCC(=O)Nc2cccc(C(F)(F)F)c2)n1 | 5 | 13 | 1 | -1 | 3
O=C(O)c1cccc(-c2ccc(/C=N/NC(=O)C3COc4ccccc4O3)o2)c1 (configuration not stated) | -1 | 9 | 4 | 5 | 38*
Cc1nn(C)c(C)c1/C=C1/SC(=S)NC1=O | 3 | 5 | -6 | -3 | 35*
COc1ccc(C(=O)c2ccc(N(C)C)cc2)c(OC)c1 | 3 | 9 | 2 | 0 | 31*
CC(=O)Nc1cccc(NC(=O)CSc2ncc(C(=O)Nc3ccc(F)cc3)c(=O)n2C)c1 | 3 | -13 | -1 | 3 | -1
COC(=O)[C@]12C[C@H](CC(=O)N3CCN(C(=O)C4CC4)CC3)C(=O)N(Cc3ccccc3)C1=C[C@H](C(C)C)O[C@@H]2C1CC1 | · | -4 | · | · | ·
O=C(CSc1n[nH]c(=O)[nH]c1=O)N/N=C/C=C/c1ccccc1 | 1 | 13 | -3 | -1 | 43*
CN1CCN(c2ccc(-c3cccc4nccn34)cn2)CC1 | · | -217 | · | + | 30
CN1C(=O)c2cc(NC(=O)Nc3ccccc3)ccc2OC[C@H]2O[C@@H](CC(=O)NCC(F)(F)F)CC[C@@H]21 | · | 4 | · | · | ·
COc1ccccc1-n1c(N)c(C(=O)NCC2CCCO2)c2nc3ccccc3nc21 (configuration not stated) | -203 | -214 | 2 | 113* | -2
COC(=O)c1ccc2c(c1)NC1=C(C(=O)CC(C)(C)C1)C(c1ccncc1)N2 (configuration not stated) | -1 | 3 | -9 | 0 | 31*
O=C1N=NC2=C1c1c3ccccc3c(O)n1CC2 | 56* | 27 | 4 | -3 | 13
O=C(CCN1C(=O)c2cccc3cccc(c23)C1=O)NCc1ccco1 | -2 | 5 | 6 | 9 | 13
CCN(CC)C(=O)Cn1cc(C(=O)C(=O)NCCc2c[nH]c3ccccc23)c2ccccc21 | -2 | 6 | 3 | -4 | 7
CCOC(=O)c1cnc2c([N+](=O)[O-])cnn2c1C | 1 | -9 | 0 | 0 | 37*
Cn1cc(CC(=O)Nc2ccc(Oc3cccnc3)cc2)c2ccccc21 | · | -5 | · | · | ·
CN(C)C=Nc1ncc2c3ccccc3n(Cc3ccccc3)c2c1C#N | -4 | 4 | -3 | 3 | -6
CC(=O)c1cnc(N(C)C)s1 | -3 | 6 | 9 | 3 | 38*

Compound activity: PubChem BioAssay, several laboratories
